# According to PubChem BioAssay:
# Where “and” joins values, the source holds several entries; their conditions need not be identical. Identical values can stand only once. Records with an inconclusive call do not appear. For part of these data: Results with a measured potency or affinity are listed apart. Calls of active or inactive are those of the source.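 Rule for the calls, unless noted: active = compounds killing one labelled cell type while sparing the other, by normalised counts and ratio limits, not self-fluorescent; inactive = the rest.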
# Legend:
# [1] = system: Aerobactin synthetase IucA (Klebsiella pneumoniae); test: IucA aerobactin synthetase inhibitors, biochemical, Tocris library, absorbance (AID 1345561; call rule not given here;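 note: 100% = enzyme without compound and 0% = no enzyme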); settings: purified IucA enzyme assay, absorbance (OD) read-out; stronger effect = lower value;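 tested at 8 µM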
# [2] = growth inhibition of DIPG glioma cells, dose response, cell-based, SU-DIPG-XVII, MIPE5.0, CellTiter-Glo, qHTS (AID 1347060; cut-off not given, nearly all actives have AC50 up to about 26 µM); settings: SU-DIPG-XVII viability, CellTiter-Glo ATP luminescence
# [3] = growth inhibition of DIPG glioma cells, dose response, cell-based, SU-DIPG-XIII, MIPE4.0, CellTiter-Glo, qHTS (AID 1347061; cut-off not given, nearly all actives have AC50 up to about 37 µM;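 note: cells exposed to compound for 48 hours before readout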); settings: SU-DIPG-XIII viability, CellTiter-Glo ATP luminescence
# [4] = growth inhibition of DIPG glioma cells, dose response, cell-based, JHH-DIPG-1, MIPE4.0, CellTiter-Glo, qHTS (AID 1347062; cut-off not given, nearly all actives have AC50 up to about 27 µM); settings: JHH-DIPG-1 viability, CellTiter-Glo ATP luminescence
# [5] = growth inhibition of DIPG glioma cells, dose response, cell-based, SU-DIPG-IV, MIPE4.0, CellTiter-Glo, qHTS (AID 1347063; cut-off not given, nearly all actives have AC50 up to about 30 µM;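 note: compound exposure lasted 48 hours before the viability readout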); settings: SU-DIPG-IV viability, CellTiter-Glo ATP luminescence
# [6] = growth inhibition of DIPG glioma cells, dose response, cell-based, SU-DIPG-XIII, MIPE5.0, CellTiter-Glo, qHTS (AID 1347064; cut-off not given, nearly all actives have AC50 up to about 23 µM); settings: SU-DIPG-XIII viability, CellTiter-Glo ATP luminescence
# [7] = viability loss in pontine glioma line – cell-based, SU-DIPG-XXV, MIPE5.0, CellTiter-Glo, qHTS, dose response (AID 1347065; cut-off not given, nearly all actives have AC50 up to about 26 µM;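 note: cells exposed to compound for 48 hours before ATP readout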); settings: CellTiter-Glo ATP luminescence
# [8] = SU-DIPG-VI glioma cell viability, MIPE4.0 library, CellTiter-Glo luminescence, qHTS (AID 1347066; cut-off not given, nearly all actives have AC50 up to about 30 µM;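 note: cells exposed to compound for 48 hours before readout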); settings: CellTiter-Glo ATP luminescence
# [9] = JHH-DIPG-1 glioma cell viability, MIPE5.0 library, CellTiter-Glo luminescence, qHTS (AID 1347067; cut-off not given, nearly all actives have AC50 up to about 26 µM;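 note: cells exposed to compound for 48 hours before readout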); settings: JHH-DIPG-1 glioma viability, CellTiter-Glo ATP luminescence
# [10] = SU-DIPG-XXV glioma cell viability, MIPE5.0 library, qHTS (AID 1347068; cut-off not given, nearly all actives have IC50 up to about 30 µM)
# [11] = sensitizers of A549 cells to miR-34 induction, primary screen, imaging, A549 dox-inducible miR-34, nuclei and caspase counts (AID 1347080;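 active = compounds whose cell count with miR-34 switched on is under 0.7 times the count with it off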); settings: A549 miR-34 inducible, Hoechst nuclei count, 48 h
# [12] = viability rescue of complex I mutant cybrids, primary screen, cell-based, galactose medium, ATP luminescence (AID 1645843;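 active = z-score of at least 1.8 in each of two replicates, scored against plate mean and spread of sample wells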;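 note: positive z means more ATP and so rescue of galactose-driven cybrid death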); settings: complex I mutant cybrid cells, 72 h, stronger effect = higher value
# [13] = liver-stage malaria parasite growth inhibition, primary screen, cell-based, HepG2, luciferase luminescence, HepG2 viability (AID 624349; in the data active = parasite load remaining mostly below about 12%, no sharp cut-off; inactive = mostly above about 10%;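 note: 100% = mean of DMSO negative control wells on the same plate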); settings: P. berghei liver stage in HepG2, luciferase luminescence, concentration not given here; parasite load remaining: stronger effect = lower value; viability: measured here: HepG2 viability without parasites
# [14] = differential killing of epithelial or mesenchymal cells, primary screen, imaging, PC-3E GFP, TEM4-18 mCherry, co-culture (AID 1345086); settings: imaging cell counts, at 1 µM; for red/green cell ratio (normalised): actives lie on both sides, counts scaled to control wells, 1 = unselective;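 for all read-outs here: cells exposed to compound for 72 h before imaging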;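 for red/green cell ratio (normalised): normalised mesenchymal count divided by normalised epithelial count so high means epithelial killing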
# [15] = polyglutamine-triggered caspase-3 activation inhibitors, cell-based (AID 1583); settings: polyglutamine-induced caspase-3 activation, cell assay; stronger effect = higher value;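 tested at 10 µM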
# [16] = suppressors of polyQ aggregation in yeast, 75Q-TubU reporter (AID 1593); settings: Yeast 75Q polyglutamine aggregation reporter
# [17] = inhibitors of mitochondrial cytochrome c release, biochemical, purified mitochondria (AID 1603); settings: stronger effect = lower value;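 note: mouse liver mitochondria challenged with calcium chloride; signal normalized to the plate average as 100%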
# [18] = inhibitors of polyQ protein aggregation (AID 1604); settings: polyglutamine-induced protein aggregation inhibition assay; stronger effect = higher value; tested at 2.5 µM
# [19] = enhancers of glutamate uptake in motor neurons, MN-1 cell line (AID 1612); settings: MN-1 motor neuron cells, stronger effect = higher value;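 note: tested at 1 µM final; 0% = mean of DMSO vehicle wells on each plate; positive means more glutamate uptake than control and negative means less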
# [20] = reducers of polyQ inclusions in PC12 cells, cell-based, NGF-treated PC12, GFPQ80 (AID 1614); settings: PC12 NGF-treated GFP-polyQ80 inclusion reduction;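 note: lower means fewer inclusions and 0 means no inclusions at all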
# [21] = suppressors of polyglutamine aggregation in yeast, 75Q-TubH (AID 1616); settings: S. cerevisiae 75Q-TubH polyglutamine aggregation suppression; stronger effect = higher value
# [22] = molecular target: Mitogen-activated protein kinase 7 (Homo sapiens) (UniProt Q13164); test: ERK5 transactivation activators in reporter cells, primary screen, cell-based, HTS (AID 1508626;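 active = luciferase signal above three times the same-plate solvent-only control wells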;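 note: luciferase driven by Gal4-ERK5 fusion binding five Gal4 sites before minimal TATA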); settings: HeLa Gal4-ERK5 transactivation, 18 h, at 5 µM, stronger effect = higher value
# [23] = rescue of polyQ-huntingtin neuronal dysfunction in worms, whole organism, C. elegans mechanosensory neurons, N-terminal huntingtin (AID 1599); settings: touch response, stronger effect = higher value
# [24] = molecular target: ATP-dependent translocase ABCB1 (Homo sapiens) (UniProt P08183); test: MDR1 (ABCB1) efflux transporter inhibition, cell-based (AID 377; in the data active = fluorescence slope change above about 50%); settings: MDR1-expressing cells, fluorescent substrate accumulation slope; stronger effect = higher value; concentration not given here
# [25] = measured here: epithelial PC-3E GFP cell survival
# [26] = measured here: mesenchymal TEM4-18 mCherry cell survival
# Sequence of ATP-dependent translocase ABCB1 (Homo sapiens) (P08183 whole entry, looked up): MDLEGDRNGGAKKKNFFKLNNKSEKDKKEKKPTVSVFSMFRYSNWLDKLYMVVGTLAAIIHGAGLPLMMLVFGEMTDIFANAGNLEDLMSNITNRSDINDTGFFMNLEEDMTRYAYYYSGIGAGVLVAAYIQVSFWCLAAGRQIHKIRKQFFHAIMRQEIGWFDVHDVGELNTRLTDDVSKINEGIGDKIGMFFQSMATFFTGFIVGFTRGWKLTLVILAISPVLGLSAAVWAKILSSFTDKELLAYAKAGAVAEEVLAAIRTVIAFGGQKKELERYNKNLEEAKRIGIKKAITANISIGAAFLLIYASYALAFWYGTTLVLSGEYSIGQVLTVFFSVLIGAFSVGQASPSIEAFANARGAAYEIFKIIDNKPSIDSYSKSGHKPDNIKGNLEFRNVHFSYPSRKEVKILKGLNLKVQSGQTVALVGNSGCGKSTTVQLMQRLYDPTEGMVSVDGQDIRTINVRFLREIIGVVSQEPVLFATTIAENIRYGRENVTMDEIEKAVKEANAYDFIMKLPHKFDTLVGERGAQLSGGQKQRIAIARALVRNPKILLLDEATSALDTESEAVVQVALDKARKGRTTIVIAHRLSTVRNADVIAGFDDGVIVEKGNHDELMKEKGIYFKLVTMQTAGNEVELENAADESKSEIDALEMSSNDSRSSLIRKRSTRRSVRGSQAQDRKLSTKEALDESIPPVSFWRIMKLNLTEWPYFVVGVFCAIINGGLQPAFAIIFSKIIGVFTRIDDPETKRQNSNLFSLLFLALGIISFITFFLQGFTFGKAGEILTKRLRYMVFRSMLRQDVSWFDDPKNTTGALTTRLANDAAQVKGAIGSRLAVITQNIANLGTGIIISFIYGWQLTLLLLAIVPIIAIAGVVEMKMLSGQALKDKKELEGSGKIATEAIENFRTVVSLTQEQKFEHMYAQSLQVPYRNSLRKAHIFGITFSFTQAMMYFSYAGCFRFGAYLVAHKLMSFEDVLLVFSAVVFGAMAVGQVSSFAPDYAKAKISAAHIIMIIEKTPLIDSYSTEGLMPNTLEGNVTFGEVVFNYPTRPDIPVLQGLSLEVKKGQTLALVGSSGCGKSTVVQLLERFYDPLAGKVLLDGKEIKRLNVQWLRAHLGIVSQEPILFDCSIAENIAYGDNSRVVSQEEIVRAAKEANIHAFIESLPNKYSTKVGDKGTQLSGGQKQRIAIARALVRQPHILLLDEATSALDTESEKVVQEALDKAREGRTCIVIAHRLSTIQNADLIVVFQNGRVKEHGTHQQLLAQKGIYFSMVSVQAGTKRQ
# Sequence of Mitogen-activated protein kinase 7 (Homo sapiens) (Q13164 whole entry, looked up, the tested form may be a part): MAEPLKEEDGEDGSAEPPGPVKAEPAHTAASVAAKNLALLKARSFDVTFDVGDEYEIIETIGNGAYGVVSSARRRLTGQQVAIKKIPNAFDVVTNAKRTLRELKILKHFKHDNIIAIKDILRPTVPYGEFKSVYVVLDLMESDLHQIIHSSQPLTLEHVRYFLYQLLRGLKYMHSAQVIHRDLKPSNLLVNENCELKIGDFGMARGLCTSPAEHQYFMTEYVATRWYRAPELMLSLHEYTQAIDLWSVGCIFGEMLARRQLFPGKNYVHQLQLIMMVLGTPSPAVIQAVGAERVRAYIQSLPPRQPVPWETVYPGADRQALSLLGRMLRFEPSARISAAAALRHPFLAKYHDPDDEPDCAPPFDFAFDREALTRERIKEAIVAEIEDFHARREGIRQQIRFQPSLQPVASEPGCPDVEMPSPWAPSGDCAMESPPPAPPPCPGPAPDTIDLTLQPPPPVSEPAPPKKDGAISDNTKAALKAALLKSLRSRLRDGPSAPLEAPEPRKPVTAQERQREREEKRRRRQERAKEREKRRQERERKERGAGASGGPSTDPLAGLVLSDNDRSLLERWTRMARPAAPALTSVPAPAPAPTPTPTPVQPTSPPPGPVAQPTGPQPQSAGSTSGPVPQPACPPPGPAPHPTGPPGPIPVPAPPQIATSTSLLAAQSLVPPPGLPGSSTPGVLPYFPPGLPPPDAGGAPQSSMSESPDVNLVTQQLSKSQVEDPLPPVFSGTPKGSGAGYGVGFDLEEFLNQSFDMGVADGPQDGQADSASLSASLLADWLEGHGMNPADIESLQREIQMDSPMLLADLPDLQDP
structure (smiles),measurement,setting,value
CCN(c1ccccc1)c1cc(NC)[n+](C)c(C)n1,remaining activity,[1],84.7% (inactive)
same,outcome,[2],inactive
same,outcome,[3],inactive
same,outcome,[4],inactive
same,outcome,[5],inactive
same,outcome,[6],inactive
same,outcome,[7],inactive
same,outcome,[8],inactive
same,outcome,[9],inactive
same,outcome,[10],inactive
same,fold change,"[11]; stronger effect = lower value, cell number ratio, induced over uninduced",1.03 (inactive)
same,fold change,[11]; measured here: relative caspase fold change +Dox/-Dox,0.719
same,cell count,"[11]; measured here: total cells with miR-34 induction, stronger effect = lower value",7990
same,cell count,[11]; measured here: total cells without miR-34 induction,7790
same,z-score,[12],0.245 (inactive)
CC(CCC(=O)O)[C@H]1CCC2C3CC[C@@H]4C[C@H](O)CC[C@]4(C)C3CC[C@@]21C (some centres not stated),parasite load remaining,[13],32.1% (inactive)
same,viability,[13],67.3%
same,red/green cell ratio (normalised),[14],0.99 (inactive)
same,normalised cell number,[14]; [25],0.91
same,normalised cell number,[14]; [26],0.89
CC1=C2C(=CO[C@H](C)[C@H]2C)C(=O)C(C(=O)O)=C1O,inhibition,[15],1.38%
same,score,[16],0.74
same,cytochrome c release ratio,[17],0.99
same,inhibition of aggregation,[18],68.3%
same,glutamate uptake change,[19],33.3%
same,inclusion score,[20],2
same,aggregation suppression score,[21],0.187
same,red/green cell ratio (normalised),[14],1.08 (inactive) and 1.06 (inactive) and 0.92 (inactive)
same,normalised cell number,[14]; [25],0.92 and 0.97 and 1.03
same,normalised cell number,[14]; [26],0.99 and 1.03 and 0.95
same,luciferase signal,[22],52 AU (inactive)
CC[C@H](C)C(=O)O[C@H]1CCC=C2C=C[C@H](C)C(CCC3C[C@@H](O)CC(=O)O3)[C@H]21 (some centres not stated),inhibition,[15],-3.44%
same,score,[16],0.88
same,rescue above control,[23],-3.11
same,cytochrome c release ratio,[17],1.24
same,inhibition of aggregation,[18],31.8%
same,glutamate uptake change,[19],12.1%
same,aggregation suppression score,[21],0.746
same,red/green cell ratio (normalised),[14],0.93 (inactive)
same,normalised cell number,[14]; [25],0.95
same,normalised cell number,[14]; [26],0.89
CCCCC[C@H](O)/C=C/[C@H]1[C@H](O)CC(=O)[C@@H]1C/C=C\CCCC(=O)O,fluorescence slope change,[24],51% (active)
